Data taken from PubChem BioAssay (EPA / NIEHS).
Results filed as inconclusive are left out. Active and inactive are the calls of the source. Rule for the calls, unless noted: active = hit-call score of the fitted dose curve at least 0.9, where 1 is the maximum; inconclusive = response in the unintended direction; inactive = score below 0.9.

Key:
[1] = CEETOX_H295R_ESTRONE: CeeTox H295R High-throughput Steroidogenesis Assay for Estrone (AID 2283441; active = hit-call score of the fitted dose curve at least 0.9, where 1 is the maximum; inactive = score below 0.9;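 note: estrone secreted into medium measured by LC-MS/MS after dansyl derivatization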;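 for AC50: human adrenal H295R cells prestimulated with forskolin for two days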); settings: actives raise or lower the signal
How it was run: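 H295R cells; 48 h forskolin (10 uM) prestimulation; 48 h compound exposure, 0.1% DMSO final. Medium estrone: MTBE extraction, dansyl derivatization, HPLC-MS/MS. Bidirectional fit vs DMSO.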

[2] = CEETOX_H295R_PROG: CeeTox H295R High-throughput Steroidogenesis Assay for Progesterone (PROG) (AID 2283442; active = hit-call score of the fitted dose curve at least 0.9, where 1 is the maximum; inactive = score below 0.9;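 for AC50: human H295R adrenal cells primed with 10 µM forskolin before dosing; progesterone secreted into medium by H295R cells measured by HPLC-MS/MS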); settings: actives raise or lower the signal
How it was run: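 Steps: seed H295R cells and let them adhere overnight; prime 48 h with 10 uM forskolin; dose with compound in DMSO at 0.1% final for 48 h; extract medium steroids with MTBE; measure progesterone by LC-MS/MS. MTT viability was run in the same wells.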

[3] = CEETOX_H295R_TESTO: CeeTox H295R High-throughput Steroidogenesis Assay for Testosterone (TESTO) (AID 2283457; active = hit-call score of the fitted dose curve at least 0.9, where 1 is the maximum; inactive = score below 0.9;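 for AC50: cells exposed to chemicals for 48 h before medium collection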); settings: actives raise or lower the signal
How it was run: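 H295R, passage ≤10, 48 h dosing; media extracted with MTBE → HPLC-MS/MS for testosterone; 7-pt standard curve sets LLOQ/ULOQ; bidirectional fit vs DMSO; MTT viability same wells.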

[4] = ATG_XTT_Cytotoxicity: Cytotoxicity Assessment in the Attagene TRANS-FACTORIAL HepG2 Assay (AID 2283584);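 for AC50: cells exposed to compound for 24 h before reading; active means loss of viability signal versus DMSO baseline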
How it was run: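 Cells: human HepG2, transiently transfected with MRTU reporter constructs. Exposure 24 h. Readout: XTT, cell number. Baseline/neg ctrl DMSO; loss-of-signal scored.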

[5] = CEETOX_H295R_MTT_cell_viability: Viability Assessment in the CeeTox HT-H295R MTT Assay (AID 2283718; active = hit-call score of the fitted dose curve at least 0.9, where 1 is the maximum; inactive = score below 0.9)
How it was run: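 MTT reduction (0.5 mg/ml, 4 h at 37 C; absorbance at 570 and 650 nm) gave viability as background-corrected percent change versus controls. H295R cells had 48 h forskolin (10 uM) prestimulation, then 48 h chemical exposure at 0.1% DMSO.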

[6] = TOX21_p53_BLA_p2_viability: Viability Assessment in the Tox21 HCT-116 p53 Agonism Beta-lactamase Assay, Phase 2 (AID 2283591);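 note: compound exposure lasted 16 h at 37 °C; actives lower the ATP signal meaning cytotoxicity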
How it was run: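 Cytotoxicity readout: CellTiter-Glo ATP luminescence, 30 min at room temperature, after the beta-lactamase read. Cells were HCT116 exposed 16 h at 37C to compounds pin-transferred at 217-fold dilution from DMSO stocks.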

[7] = molecular target: Cellular tumor antigen p53 (Homo sapiens) (UniProt P04637); test: TOX21_p53_BLA_p2_ratio: Tox21 HCT-116 p53 Agonism Beta-lactamase Assay, Ratio, Phase 2 (AID 2283592)
Cellular tumor antigen p53 (Homo sapiens), sequence (P04637 whole entry, looked up): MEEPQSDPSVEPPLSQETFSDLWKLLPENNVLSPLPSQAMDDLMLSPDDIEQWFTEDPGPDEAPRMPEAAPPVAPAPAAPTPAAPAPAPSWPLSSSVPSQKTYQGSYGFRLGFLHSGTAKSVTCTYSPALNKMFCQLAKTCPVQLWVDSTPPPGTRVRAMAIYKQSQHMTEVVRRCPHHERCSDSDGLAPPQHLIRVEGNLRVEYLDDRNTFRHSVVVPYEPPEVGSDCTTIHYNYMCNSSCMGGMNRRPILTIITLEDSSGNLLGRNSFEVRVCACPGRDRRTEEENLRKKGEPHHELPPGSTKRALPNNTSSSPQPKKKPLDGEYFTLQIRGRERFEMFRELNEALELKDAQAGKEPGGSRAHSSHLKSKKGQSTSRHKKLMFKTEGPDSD
How it was run: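 HCT116 p53-bla; 4000 cells/well; 5 h pre-incubation; cpd in DMSO, 217-fold dilution; 16 h 37C/5% CO2; CCF4-AM 2 h RT; Ex 405, Em 460/530 ratio; DMSO = baseline; positive fitting direction.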

[8] = TOX21_p53_BLA_p3_viability: Viability Assessment in the Tox21 HCT-116 p53 Agonism Beta-lactamase Assay, Phase 3 (AID 2283593);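 note: cells exposed to compound for 16 h before reading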
How it was run: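 Cellular ATP was quantified by CellTiter-Glo luminescence, read after 30 min at room temperature. Beforehand, HCT116 cells (4000/well) received compound 5 h post-seeding, 217-fold diluted from DMSO, then incubated 16 h at 37C.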

[9] = molecular target: Cellular tumor antigen p53 (Homo sapiens) (UniProt P04637); test: TOX21_p53_BLA_p3_ratio: Tox21 HCT-116 p53 Agonism Beta-lactamase Assay, Ratio, Phase 3 (AID 2283596)
How it was run: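 HCT116 p53-bla cells (4000/well) given compound in DMSO (217-fold dilution) after 5 h, incubated 16 h at 37C. CCF4-AM substrate 2 h at room temperature; 460/530 nm emission ratio, gain fitted against DMSO.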

[10] = TOX21_p53_BLA_p4_viability: Viability Assessment in the Tox21 HCT-116 p53 Agonism Beta-lactamase Assay, Phase 4 (AID 2283597);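 note: hits lower the luminescence signal meaning cytotoxicity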
How it was run: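 Cells plated, 5 h pre-incubation; DMSO compounds pinned (217-fold dilution); 16 h, 37C/5% CO2; CCF4-AM 2 h RT; CellTiter-Glo 30 min RT; luminescence read.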

[11] = molecular target: Cellular tumor antigen p53 (Homo sapiens) (UniProt P04637); test: TOX21_p53_BLA_p5_ratio: Tox21 HCT-116 p53 Agonism Beta-lactamase Assay, Ratio, Phase 5 (AID 2283599)
How it was run: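 Beta-lactamase reporter ratio (blue 460 nm over green 530 nm, 405 nm excitation) after 2 h CCF4-AM loading, in HCT-116 cells exposed 16 h at 37 C to compounds pinned at 217-fold dilution. Increases relative to DMSO baseline scored.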

[12] = TOX21_p53_BLA_p5_viability: Viability Assessment in the Tox21 HCT-116 p53 Agonism Beta-lactamase Assay, Phase 5 (AID 2283600)
How it was run: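 4000 cells/well; 5 h pre-incubation; DMSO compounds pin-transferred, 217-fold dilution; 16 h, 37C/5% CO2; CCF4-AM 2 h RT; CellTiter-Glo 30 min RT; luminescence.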

[13] = molecular target: Cellular tumor antigen p53 (Homo sapiens) (UniProt P04637); test: TOX21_p53_BLA_p4_ratio: Tox21 HCT-116 p53 Agonism Beta-lactamase Assay, Ratio, Phase 4 (AID 2283601)
How it was run: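 Signal is the blue/green (460nm/530nm) ratio of cleaved versus uncleaved CCF4-AM substrate, read after 2 h substrate loading. Cells were HCT116 carrying the p53-responsive beta-lactamase reporter, dosed 16 h at 37C, 5% CO2; CellTiter-Glo measured in parallel.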

[14] = system: Thyroperoxidase (TPO), gene 54314; test: CCTE_Simmons_AUR_rTPO: CCTE's Amplex UltraRed Assay for Thyroperoxidase (TPO) Inhibition, Simmons Lab (AID 2283662);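 note: potency for loss of signal meaning inhibition of peroxidase activity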
How it was run: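 Rat thyroid microsomes (5 ug protein) were incubated with test compound (8 concentrations, 5 nM–87.5 uM final, 0.5% DMSO), 25 uM Amplex UltraRed and 300 uM H2O2 in 200 mM phosphate buffer for 30 min at 37C in the dark; fluorescence read at 544/590 nm.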

[15] = CCTE_Simmons_CellTiterGLO_HEK293T: Viability Assessment in CCTE's Assays for Thyroperoxidase (TPO) Inhibition, Simmons Lab (AID 2283665);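 for AC50: cells exposed to compound for 24 h before readout; actives reduce ATP signal below DMSO vehicle meaning cytotoxicity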
How it was run: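 Cytotoxicity counter-screen: human HEK293T cells in low-serum (1% FBS) medium receive test chemical, 5 nM to 87.5 uM final, for 24 h; ATP is quantified by luciferase luminescence.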

[16] = molecular target: Luciferin 4-monooxygenase (Photinus pyralis) (UniProt P08659); test: CCTE_Simmons_QuantiLum_inhib_2: CCTE's Firefly Luciferase Inhibition Assay, Simmons Lab (AID 2283767);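 for AC50: potency for inhibitors that lower luciferase luminescence relative to DMSO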
Luciferin 4-monooxygenase (Photinus pyralis), sequence (P08659 whole entry, looked up): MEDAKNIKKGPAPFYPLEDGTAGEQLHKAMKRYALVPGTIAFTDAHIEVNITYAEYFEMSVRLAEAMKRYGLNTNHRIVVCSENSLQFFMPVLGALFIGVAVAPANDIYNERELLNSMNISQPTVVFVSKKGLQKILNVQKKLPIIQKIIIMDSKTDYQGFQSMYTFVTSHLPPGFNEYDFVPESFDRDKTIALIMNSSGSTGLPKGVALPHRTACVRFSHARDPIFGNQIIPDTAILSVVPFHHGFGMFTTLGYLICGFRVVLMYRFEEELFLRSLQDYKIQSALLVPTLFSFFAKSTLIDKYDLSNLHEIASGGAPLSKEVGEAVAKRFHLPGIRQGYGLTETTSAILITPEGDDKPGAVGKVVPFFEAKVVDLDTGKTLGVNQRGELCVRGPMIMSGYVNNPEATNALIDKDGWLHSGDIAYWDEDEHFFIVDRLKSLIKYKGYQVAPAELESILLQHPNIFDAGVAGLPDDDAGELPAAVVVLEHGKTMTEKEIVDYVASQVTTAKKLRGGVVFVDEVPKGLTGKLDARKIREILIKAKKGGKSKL
How it was run: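 Counter-screen for nonspecific enzyme inhibition: purified firefly luciferase incubated 30 min at 37C with chemicals up to 87.5 uM final, then luminescence measured after luciferin/dATP injection; activity fitted against DMSO baseline.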

Measured: AC50

CCOCOCC
inactive: [1] | [2] | [3] | [4] | [5]

O=C(c1ccccc1)c1ccc(Cl)cc1
inactive: [2] | [3] | [5]

CN1CN(C)CN(C)C1
inactive: [1] | [2] | [4] | [5]

OCCC(O)CO (stereo not drawn)
inactive: [2] | [5]

CC1CCCCC1
inactive: [1] | [2] | [3] | [4] | [5]

CC1=CCC(=O)O1
inactive: [4]

Cc1cc(O)c(C(C)(C)C)cc1C(C)(C)C
active: [2] 2.64 µM | [6] 40.6 µM | [7] 70.8 µM | [8] 87 µM | [9] 87.3 µM | [10] 30.9 µM | [11] 57.2 µM | [12] 34.3 µM | [13] 44.8 µM
inactive: [1] | [3] | [4] | [5]

C[C@]12CC[C@H]3C(=CCc4cc(O)ccc43)[C@@H]1CCC2=O
active: [2] 0.502 µM | [3] 4.29 µM | [10] 15.8 µM | [14] 13.9 µM | [15] 87.7 µM | [16] 47 µM
inactive: [4] | [6] | [7] | [8] | [9] | [11] | [12] | [13] | [5]

Cc1cnccn1
inactive: [4]

CCCCCCCC/C=C\CCCCCCCC(=O)OCC(O)CO (stereo not drawn)
inactive: [4]

CC(C)C(=O)OCc1ccccc1
inactive: [4]

O=C1C=CC(=O)N1c1ccccc1
inactive: [1] | [2] | [3] | [4] | [5]
active: [6] 69.7 µM | [7] 80.4 µM | [8] 87.1 µM | [9] 86.8 µM | [10] 84.5 µM | [11] 85.3 µM | [12] 74.9 µM | [13] 77.5 µM

CCn1c2ccccc2c2ccccc21
active: [3] 50 µM
inactive: [2] | [4] | [5]

Cc1cccc(C)n1
inactive: [1] | [2] | [3] | [4] | [5]

CCN(CC)c1ccc(N=Nc2ccccc2)cc1
inactive: [1] | [2] | [3] | [4] | [5]

O=C1c2ccccc2C(=O)c2c(Cl)cccc21
inactive: [1] | [2] | [3] | [5]

O=c1[nH]cccc1O
active: [14] 0.115 µM
inactive: [1] | [2] | [4] | [15] | [5] | [16]

CSc1ccc(O)cc1C
inactive: [2] | [3] | [4] | [5]
active: [1] 26.7 µM

COCCOCCC[Si](C)(O[Si](C)(C)C)O[Si](C)(C)C
inactive: [4]

Nc1cccnc1N
inactive: [2] | [4] | [5]

Cc1ccc(S(=O)(=O)C(I)I)cc1
active: [4] 62.8 µM

CCCCC(CC)COC(=O)c1ccc(N(C)C)cc1 (stereo not drawn)
inactive: [1] | [4] | [6] | [7] | [8] | [9] | [10] | [11] | [12] | [13] | [5]
active: [2] 6.01 µM

Brc1ccccn1
inactive: [4]

CCN(CC)c1ccc(C=O)c(O)c1
inactive: [4]

CCc1ccc(C)nc1
inactive: [4]

CCCCCCCCCc1ccc(OCCO)cc1
active: [14] 38.5 µM | [15] 79.6 µM
inactive: [1] | [2] | [3] | [4] | [5] | [16]

Cc1cc(C)c(O)c(C(C)(C)C)c1
inactive: [4]
